Data taken from PubChem BioAssay (NCI).
This is part of a sample that, as a whole, favours compounds with a hit. Of some 79,000 tested, about 15% had one in any assay. No stated cut-off is given here; in the data, active means growth inhibition above about 70%; inactive means the rest. Where a SMILES comes first, the peptide text is derived from it. The star is where a group is joined. ONp = O=[N+]([O-])c1ccc(O*)cc1; Cbz = O=C(OCc1ccccc1)*; OBn = c1ccc(CO*)cc1

Columns and labels:
[1] = NCI Yeast Anticancer Drug Screen. Data for the rad50 strain (AID 155);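 further: 0% = growth of vehicle-only cultures of the same strain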; conditions: S. cerevisiae rad50 strain growth inhibition; at 50.0 µM; active compounds read high
Summary of the method: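 Relative growth inhibition (compound vs vehicle) was measured in yeast with a defined repair-gene alteration.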

[2] = NCI Yeast Anticancer Drug Screen. Data for the mec2-1 strain (AID 157); conditions: S. cerevisiae mec2-1 strain, at 50.0 µM, active compounds read high
Summary of the method: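 Vehicle-treated cultures served as reference for growth inhibition of compound-exposed mec2-1 yeast.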

[3] = NCI Yeast Anticancer Drug Screen. Data for the sgs1 mgt1 strain (AID 161);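 further: 0% = growth of cultures given vehicle only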; conditions: S. cerevisiae sgs1 mgt1 strain, at 50.0 µM, active compounds read high
Summary of the method: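 Inhibition of yeast growth, normalised to vehicle-treated controls, is reported for a strain bearing genetic alterations in DNA damage repair.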

[4] = NCI Yeast Anticancer Drug Screen. Data for the cln2 rad14 strain (AID 165);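 further: 0% = growth equal to vehicle treated cultures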; conditions: S. cerevisiae cln2 rad14 strain, at 50.0 µM, active compounds read high
Summary of the method: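 Each compound was tested on cln2 rad14 yeast. Inhibition of growth was calculated against vehicle-exposed controls.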

[5] = NCI Yeast Anticancer Drug Screen. Data for the bub3 strain (AID 167); conditions: S. cerevisiae bub3 mutant strain, at 50.0 µM, active compounds read high
Summary of the method: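 Screening used yeast with an engineered genetic alteration affecting cell cycle control. Compound-exposed cultures were compared with vehicle cultures, and reduced growth was taken as inhibition.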

[6] = NCI Yeast Anticancer Drug Screen. Data for the mlh1 rad18 strain (AID 175); conditions: S. cerevisiae mlh1 rad18 strain growth inhibition; at 50.0 µM; active compounds read high
Summary of the method: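 Vehicle-treated cultures served as the reference for growth inhibition in a yeast strain carrying DNA damage repair alterations exposed to each compound.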

Measured: growth inhibition

CCCC1(O)c2ccccc2-c2ccccc21
inactive: [1] 12.1% | [2] 17.9% | [3] -5.6% | [4] 14.9% | [5] 26.4% | [6] 17%

O=C(CNC(=O)C(CCC(=O)OCc1ccccc1)NC(=O)OCc1ccccc1)NCC(=O)NC(CO)C(=O)NCC(=O)Oc1ccc([N+](=O)[O-])cc1 (stereo unspecified) (Cbz-E(OBn)GGSG-ONp; configuration not given here)
inactive: [1] 3.75% | [2] 8.05% | [3] 21.4% | [4] -7.85% | [5] 1.65% | [6] 20.4%

O=C(NCc1cccs1)OC1CC2CCC1C2 (stereo unspecified)
inactive: [1] 1.6% | [2] -7.45% | [3] 10.8% | [4] -14.8% | [5] -8% | [6] 20.4%

CC(=O)OCC(CO)(CO)COC(C)=O
inactive: [1] 8.25% | [2] 8.65% | [3] -16.2% | [4] 7.45% | [5] -3.7% | [6] -6.7%

NC(=S)N/N=C/c1cc([N+](=O)[O-])ccc1O
inactive: [1] 1.95% | [2] -3.4% | [3] 25.9% | [4] 51% | [5] 8.5% | [6] -87.9%

N#CCCNc1ccc2c(c1)Cc1ccccc1-2
inactive: [1] 1.65% | [2] 3.4% | [3] 18.6% | [4] -14.2% | [5] 12.4% | [6] -27.5%

Cc1ccc([N+](=O)[O-])cc1NC(=O)COc1ccc(Cl)cc1Cl
inactive: [1] 6.25% | [2] 0.55% | [3] 13.5% | [4] 10.2% | [5] 1.85% | [6] 1.15%

NC(=O)C1=C(O)C(=O)NC1=O
inactive: [1] 1.6% | [2] 1.55% | [3] 8.9% | [4] -29.8% | [5] 7.05% | [6] -5.1%

CCOc1cc(/C=C2\N=C(c3ccccc3)OC2=O)ccc1O
inactive: [1] 5% | [2] 1.2% | [3] 2.6% | [4] -50.8% | [5] -12.8% | [6] -2.75%

C#CCOc1ccc(C(F)(F)F)cc1
inactive: [1] -8.1% | [2] -15.4% | [3] -1.6% | [4] -17.4% | [5] 15.4% | [6] -2.05%

O=C(O)CNC1CCCC1
inactive: [1] -1.3% | [2] 3.65% | [3] 4.35% | [4] -1.6% | [5] 4.95% | [6] -15.1%

CCOC(=O)C(=O)NC12CC3CC(CC(C3)C1)C2
inactive: [1] -16.9% | [2] -17.6% | [3] 1.5% | [4] -4.45% | [5] 24.8% | [6] -8.3%

CCCCCCCCCCCCCCCCS(=O)(=O)N/N=C(/c1cccc(N)c1)N1CCOCC1
inactive: [1] -29.6% | [2] -40.8% | [3] -13.2% | [4] 4.2% | [5] -7.75% | [6] -21.2%

COc1ccccc1NC(=O)Oc1ccc(C#N)cc1
inactive: [1] 7.2% | [2] -14.5% | [3] 15% | [4] -1.8% | [5] 9.75% | [6] 0.4%

COC1OC(CO)C(O)C(NC(=O)[C@H](Cc2ccccc2)NC(=O)OCc2ccccc2)C1O (stereo partly specified)
inactive: [1] 16.6% | [2] 0.75% | [3] 0.95% | [4] 8.65% | [5] 0.45% | [6] 14%

Cc1nc2c(=O)[nH]c(N)nc2[nH]c1=O
inactive: [1] -10% | [2] -4% | [3] -6.15% | [4] -30.4% | [5] -13.8% | [6] 2.3%

Cc1ccc(S(=O)(=O)N/N=C/C(O)C(O)C(O)C(O)CO)cc1 (stereo unspecified)
inactive: [1] 5.9% | [2] -5.15% | [3] -14.8% | [4] -34.1% | [5] -8.45% | [6] 12.3%

CCCCCC(/C=N/Nc1ccccn1)=C\c1ccccc1
inactive: [1] -0.25% | [2] -2.1% | [3] 3.9% | [4] -18.2% | [5] -17.4% | [6] -17.4%

O=C1Oc2cc3c(c4cccc1c24)OCN(c1ccc(Cl)cc1)C3
inactive: [1] 38.6% | [2] 29.9% | [3] 53.1% | [4] 33% | [5] 33% | [6] 37.5%

COn1nnc2c([N+](=O)[O-])cccc21
inactive: [1] 18.8% | [2] -6% | [3] -3.15% | [4] -22.9% | [5] -16.4% | [6] 5%

CCOC(=O)c1c(OC)ccc2ccccc12
inactive: [1] 13.3% | [2] 10.7% | [3] 4% | [4] -29.9% | [5] 21.6% | [6] 0.35%
